Source: PubChem BioAssay (Broad Institute)
PGC1a acetyl inh: inhibitors of PGC1a acetylation signal, primary screen, cell-based, U2OS, AlphaScreen, inhibitor mode; inhibition, % at 15.6 µM; hit rate 0.17% among 350,000; AlphaScreen anti-acetyl-lysine; with virally co-expressed GCN5 acetyltransferase;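 active = every replicate shows inhibition of at least 40%; inconclusive = mean inhibition at least 40% but some replicate below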
MLL AF4-AF9 inh: inhibitors of AF4 peptide binding to AF9, primary screen, biochemical, AlphaScreen, biotin-AF4 peptide, FLAG-AF9, single point; inhibition, % at 10 µM; hit rate 0.47% among 350,000; Protein AF-9 (Homo sapiens), P42568; AID 651704, 2012;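 active = every replicate reaching a set inhibition limit, whatever the replicate mean, cut at about 25% in these data; inconclusive = mean inhibition reaches that limit but some replicates miss it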
RAD52 anneal inh: RAD52 DNA annealing inhibitors, primary screen, biochemical, FRET, single point, set 2; recombinant RAD52 DNA annealing, FRET fluorescence; hit rate 0.46% among 360,000; inhibition, % at 18.7 µM;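 active = every replicate showing at least 50% inhibition; inconclusive = mean inhibition at least 50% but not in every replicate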
Target sequence (P43351 whole entry, looked up): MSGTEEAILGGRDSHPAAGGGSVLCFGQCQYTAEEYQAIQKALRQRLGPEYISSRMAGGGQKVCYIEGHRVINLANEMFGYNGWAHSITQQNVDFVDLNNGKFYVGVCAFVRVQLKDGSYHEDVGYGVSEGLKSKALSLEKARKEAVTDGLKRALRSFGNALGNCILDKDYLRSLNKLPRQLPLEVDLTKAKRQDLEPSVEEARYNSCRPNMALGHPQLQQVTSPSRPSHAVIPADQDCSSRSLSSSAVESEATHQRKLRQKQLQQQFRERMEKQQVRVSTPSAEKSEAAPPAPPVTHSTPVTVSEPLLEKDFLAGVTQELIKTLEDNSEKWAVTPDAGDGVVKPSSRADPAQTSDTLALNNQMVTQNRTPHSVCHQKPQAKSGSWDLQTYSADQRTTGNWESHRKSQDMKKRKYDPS
GSIS activator: GLuc luminescence reporter in INS-1E cells, primary screen for activators of glucose-dependent secretion of insulin; hit rate 0.61% among 370,000; INS-1E GLuc reporter insulin secretion, 2-3 h; AID 743287, 2014; activation, % at 16.6 µM;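 active = lowest replicate activation of at least 40%, so every replicate reaches that level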
ERAP1 HTS inh: human ERAP1 aminopeptidase inhibitors, primary screen, biochemical, single point, plate reader; Endoplasmic reticulum aminopeptidase 1 (Homo sapiens), Q9NZ08; recombinant ERAP1, Leu-AMC fluorescence, 60 min; inhibition, % at 10.7 µM; hit rate 0.15% among 340,000; AID 652197, 2013;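 active = mean replicate inhibition of at least 30%, or all replicates individually reaching that 30% level; inactive = mean below 30% and not every replicate reaching it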
RAD54 branch: inhibitors of human RAD54 branch migration, primary screen, biochemical, fluorescence, single point; inhibition, % at 10.4 µM; hit rate 0.14% among 360,000; DNA repair and recombination protein RAD54-like (Homo sapiens), Q92698; RAD54 Holliday junction branch migration, FAM/BHQ fluorescence;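 active = mean normalized replicate activity at least 40 and at least half of replicates scoring 40 or more; inconclusive = only one of the two criteria met; inactive = mean below 40 and under half of replicates reaching 40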;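 note: inhibitors cause a drop in the FAM fluorescence signal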
Rad54 DNA ctr: DNA binding of candidate compounds, dose response, artefact control for RAD54 inhibitor project, biochemical, fluorescence polarization, cherry-pick. hit rate 8% among 460. shares compounds with RAD54 branch. Acridine orange-DNA displacement, 20 min. AC50, µM (series often up to 35 µM);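 active = signal drop giving an AC50 within twice the top valid tested concentration of each sample, actives reach about 35 µM in these data; inactive = activity opposite to expected, plus the rest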;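 note: polarization loss reports compound binding to salmon sperm DNA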
AlphaScreen intf: AlphaScreen signal interference counter-screen, dose response, artefact control, biochemical, cherry-picked samples, luminescence. shares compounds with MLL AF4-AF9 inh. AC50, µM (doses to about 12 µM). hit rate 45% among 530; cut-off not given, nearly all actives have AC50 up to about 14 µM
RAD52 DNA ctr: DNA-binding compounds via dye displacement, dose response, artefact control for RAD52 inhibitor project, biochemical, fluorescence polarization, cherry-pick | hit rate 8% among 1,000 | AC50, µM | shares compounds with RAD52 anneal inh | Salmon sperm DNA/acridine orange FP displacement;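 active = fitted half-maximal concentration for signal loss at or below twice the highest dose tested, in every separate run, actives reach about 64 µM in these data; inconclusive = runs disagree, or flat partial signal loss, or poor fit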
Numbers stand for hits; n = inactive; u = inconclusive; x = no result shown. The list is not random: actives were taken first. Their share in the collection is about 1.4%.

SMILES | PGC1a acetyl inh | MLL AF4-AF9 inh | RAD52 anneal inh | GSIS activator | ERAP1 HTS inh | RAD54 branch | Rad54 DNA ctr | RAD52 DNA ctr | others
Cc1cc(C)cc(OCC(O)CN2CCC(CN3C(=O)c4cccc5cccc(c45)C3=O)CC2)c1 (stereo not drawn) | n | 30 | 95 | n | x | 66 | n | n | AlphaScreen intf=n
COc1cc(OC)cc(-c2sc3ccc(OC)cc3c2C#CC2(N)CCCCC2)c1 | n | n | n | n | n | n | x | n
CCN(CC)CCNC(=O)CCc1c(C)nc2c(c(C)nn2-c2ccc(C)c(C)c2)c1C | n | n | n | n | n | n | x | n
CC(=O)Nc1cc(-c2cccc(C(=O)NCCN(C)C)c2)cn2c(-c3ccc(S(C)(=O)=O)cc3)cnc12 | x | n | 92 | n | n | 56 | n | n
Cc1cccn2c(=O)c3cc(C(=O)NCCN4CCOCC4)c(=N)n(CCCN4CCOCC4)c3nc12 | n | n | 78 | n | 35 | 92 | n | n
CN1CCCN(c2cc(-c3ccc4ccccc4c3)nc3ccnn23)CC1 | x | n | 104 | n | n | 64 | n | n
Cc1ccc(N2C(=O)C(F)(F)C2c2ccccc2)cc1 (stereo not drawn) | x | n | n | n | n | n | x | x
CN(C)CCCNC(=S)N(CCCN(C)C)Cc1cc2cc3c(cc2[nH]c1=O)OCO3 | n | n | n | n | n | n | x | x
Fc1cccc(CCN2CCNC[C@@H]2Cc2ccccc2)c1 | x | n | n | x | n | n | x | x
COc1cc(Nc2c3ccccc3nc3ccccc23)cc(OC)c1OC | n | 31 | 55 | n | n | 76 | n | n | AlphaScreen intf=13µM
Oc1cccc(Nc2c3ccccc3nc3ccccc23)c1 | x | n | 82 | n | n | 57 | 30µM | u
CCN(CC)Cc1cc2[nH]c3c4ccc(Cl)cc4ncc3c2cc1OC | n | n | 102 | n | n | 101 | n | n
O=C(CN1CCOCC1)NNc1c2ccccc2nc2ccccc12 | n | n | n | x | n | x | x | x
O=C(O)CC1NC(=S)N(c2ccccc2)C1=O (stereo not drawn) | n | x | x | n | x | n | x | x
COc1ccc2cc3cc(C(=O)NCCN4CCN(Cc5ccccc5)CC4)oc3nc2c1 | n | x | x | x | x | n | x | x
COc1ccccc1CCn1cnc(-c2ccc(OC)c(OC)c2)c1C(C)C | x | n | n | n | n | x | x | x
CCc1ccc(-c2nc(CSCC(=O)N3CCN(c4ncccn4)CC3)c(C)o2)cc1 | n | n | n | n | n | n | x | x | AlphaScreen intf=n
CN(C)CCn1cnc2c(c1=N)C(c1ccccc1)c1ccc3ccccc3c1O2 (stereo not drawn) | n | n | n | n | n | n | x | n
COc1ccc(Nc2c3c(nc4ccccc24)CCCC3)cc1OC | x | n | n | n | n | x | x | x
COCC(=O)Nc1ccc2c(c1)[C@H]1C[C@H](CC(=O)NCCN3CCCCC3)O[C@H](CO)[C@H]1O2 | n | n | n | n | n | n | x | x
CN(C)CCNc1cc(-c2ccncc2)nc2ccccc12 | x | n | 80 | n | n | 57 | n | n
Cc1ccc(-c2nc(NCCCO)c3ccccc3n2)cc1 | n | n | n | x | n | u | n | x
CC(=O)Nc1cc(-c2ccc(N3CCN(C)CC3)cc2)cn2c(-c3cccc(C(C)=O)c3)cnc12 | n | n | 70 | x | n | 79 | n | n
O=C1c2cccc3cc([N+](=O)[O-])cc(c23)C(=O)N1CCN1CCCC1 | x | n | 82 | n | n | 98 | 34µM | 25µM
CN(C)CCNC(=O)c1c(NC(=O)c2ccccc2)sc2c1CCCC2 | n | n | 53 | n | n | 58 | n | n
SMILES | PGC1a acetyl inh | MLL AF4-AF9 inh | RAD52 anneal inh | GSIS activator | ERAP1 HTS inh | RAD54 branch | Rad54 DNA ctr | RAD52 DNA ctr | others
Cc1ccc(-c2cc(C(=O)NCCCN3CCOCC3)c3ccccc3n2)cc1 | x | n | n | n | n | n | x | x
CCCC(=O)Nc1ccc2c(c1)C(=O)N(C)C[C@@H](OC)[C@H](C)CN(C(=O)C1CCCC1)[C@@H](C)CO2 | n | n | n | n | n | n | x | x
CC(C)NC(=O)Nc1ccc2c(c1)C(=O)N([C@@H](C)CO)C[C@@H](C)[C@@H](CN(C)CC1CCCCC1)OCCCC[C@H](C)O2 | n | n | n | n | n | n | x | x
CN(C)CCCNc1ncnc2sc(-c3ccccc3)cc12 | n | n | 68 | n | x | 64 | n | u
CC(=O)Nc1cc(-c2cccc(C(=O)NCCN(C)C)c2)cn2c(-c3ccccc3)cnc12 | n | n | 90 | n | n | 64 | n | n
CCOC(=O)c1cnc2c(ccc3ccccc32)c1NCCCN(C)C | n | n | 96 | x | n | 123 | n | u
COc1ccc2c3c(n(C)c2c1)[C@H](CO)N(CC1CC1)CC31CN(Cc2nccs2)C1 | x | n | n | n | n | x | x | x
CCOC(=O)c1c(-c2ccc(-c3ccccc3)cc2)csc1NC(=O)CNCCN(C)C | n | 31 | 95 | 180 | n | 53 | n | n | AlphaScreen intf=n
Cc1ccc(-c2nc(NCCN(C)C)c3ccccc3n2)cc1 | n | n | 71 | n | n | 78 | n | n
C[C@H](CO)N1C[C@H](C)[C@H](CN(C)Cc2ccc(C(F)(F)F)cc2)OCCCC[C@H](C)Oc2ccc(NC(=O)C3CCCCC3)cc2C1=O | n | x | x | n | x | n | x | x
CCN(CC)CCCN(C(=O)c1ccco1)c1nc(-c2ccc(Cl)cc2)cs1 | n | 26 | 79 | n | n | 59 | n | n
Cc1cccc(-c2nc(NCCCN(C)C)c3ccccc3n2)c1 | n | n | 84 | n | n | 82 | n | n
CCN1CCN(c2cc(C)c3cc(NC(=S)N4CCC5(CC4)OCCO5)ccc3n2)CC1 | n | n | 56 | n | x | u | n | n
COCCNc1c2c(nc3ccccc13)CCC2 | n | n | n | n | n | n | x | x
C[C@@H]1CN([C@H](C)CO)C(=O)c2cccc(NC(=O)Nc3ccc4c(c3)OCO4)c2O[C@@H]1CN(C)Cc1ccc(Oc2ccccc2)cc1 | x | n | n | n | n | n | x | x
O=C(NCc1ccc(F)cc1)C(c1ccco1)N(C(=O)c1csnn1)C1CC1 (stereo not drawn) | n | n | n | n | n | n | x | x
COc1ccc(-c2nc(C(=O)NCCCN3CCOCC3)cc3c2[nH]c2ccccc23)cc1OC | n | n | 83 | n | n | 94 | n | n
